NOMO-1 viab – STK33 inhibitor candidate reducing NOMO-1 cell viability. NOMO-1 AML viability, CellTiter-Glo luminescence, 72 h. inhibition, % (no concentration beside the values). hit rate 7.5% among 37,000. AID 2330; in the data active means inhibition above about 80%; inconclusive means no clear call, values can overlap the other calls
PD-1 reverse act – reversal of PD-1 mediated T-cell inhibition; activation, % (concentration not given with the values); 29,000 tested, under 10 active; AID 2316; primary human CD4 T cells, PD-L1 beads, CellTiter-Glo 96 h; call rule not given here;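 further: 0% = median vehicle wells and 100% = positive control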
Hedgehog inh – Sonic Hedgehog pathway inhibition | Shh-LIGHT2 Gli-luciferase reporter, 30 h | inhibition, % (concentration not given with the values) | hit rate 2.1% among 22,000;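 active means mean inhibition across valid replicates above about 65%, limit read from the data; inconclusive means mean under the limit, yet half or more replicates past it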;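 further: pathway switched on by Shh-conditioned medium diluted 1 in 25 in low serum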
MITF inhib – inhibitors of MITF; inhibition, % (concentration not given with the values); AID 2240; hit rate 0.28% among 37,000; TRPM1 promoter luciferase, luminescence, 24 h; in the data active means inhibition above about 85%; inconclusive means no clear call, values can overlap the other calls; inactive means below about 68%;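 further: human melanocyte line stably carrying TRPM1 promoter luciferase reporter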
Starred values were filed as active, the others as inactive; ? = inconclusive; nt = no result given; ! = repeats disagree. In the library only some 8.1% were active in any assay of this set; here they are far more common.

SMILES	NOMO-1 viab	PD-1 reverse act	Hedgehog inh	MITF inhib
C[C@@H]1CN([C@H](C)CO)C(=O)Cc2cc(NC(=O)Cc3cn(C)c4ccccc34)ccc2O[C@@H]1CN(C)Cc1ccc(Oc2ccccc2)cc1	116*	-9	31	21
Cc1ccc(C)c(NC(=O)CSc2nc(-c3ccccc3)cc(C(F)(F)F)n2)c1	27	nt	nt	-2
CNC[C@H]1Oc2ccc(NS(=O)(=O)c3c(C)noc3C)cc2C(=O)N([C@H](C)CO)C[C@H]1C	13	0	-13	-6
CS/C(Nc1cccc(Cl)c1Cl)=C(/C#N)C(=O)c1cccs1	94*	0	-192	-6
CC1(C)N=C(NS(=O)(=O)c2cc(C(F)(F)F)cc(C(F)(F)F)c2)N(c2ccccc2)O1	14	-1	101*	49
O=S(=O)(Cc1ccc(Cl)cc1)CC(O)COc1ccc(F)cc1 (stereo unspecified)	26	1	-35	12
C[C@@H]1CN([C@H](C)CO)C(=O)c2cccc(NS(=O)(=O)c3ccc(F)cc3)c2O[C@H]1CN(C)C(=O)Nc1cccc2ccccc12	-17	3	15	-6
O=C[C@@H]1CCCN1C(=O)[C@@H]1CCCN1C(=O)OCc1ccccc1	33	nt	-32	-12
Cc1ccc(S(=O)(=O)N(C)C[C@@H]2Oc3c(NC(=O)NC4CCCCC4)cccc3C(=O)N([C@H](C)CO)C[C@@H]2C)cc1	91*	-4	107*	43
C[C@@H]1CN([C@@H](C)CO)C(=O)c2cccc(NC(=O)Nc3ccc(C(F)(F)F)cc3)c2O[C@@H]1CN(C)S(=O)(=O)c1ccc(Cl)cc1	122*	-11	?	87*
C[C@@H]1CN([C@H](C)CO)C(=O)c2cccc(NC(=O)Nc3ccc(F)cc3)c2O[C@H]1CN(C)C	21	-1	8	-13
C[C@@H]1CCCCO[C@@H](CN(C)Cc2ccc(C(=O)Nc3ccccc3N)cc2)[C@@H](C)CN([C@H](C)CO)C(=O)c2cc(NC(=O)c3ccccc3)ccc2O1	141*	-2	nt	24
Cc1cc(Br)c(NC(=O)CSc2nnc(-c3ccc(Cl)cc3)n2C)cc1C	-5	2	nt	-2
C[C@@H]1CN([C@H](C)CO)C(=O)Cc2cc(NC(=O)CCCCCC(=O)Nc3ccccc3N)ccc2O[C@@H]1CN(C)Cc1ccc(Cl)c(Cl)c1	137*	-3	nt	49
COC(=O)c1ccc(C(=O)OC)cc1	20	1	-9	-9
C[C@@H]1CN([C@H](C)CO)C(=O)Cc2cc(NS(=O)(=O)c3cccs3)ccc2O[C@@H]1CN(C)Cc1ccc(-c2ccccc2)cc1	34	-2	-30	-8
C[C@@H]1CCCCO[C@@H](CN(C)CC2CCCCC2)[C@@H](C)CN([C@H](C)CO)C(=O)c2cc(NS(=O)(=O)c3ccc(Cl)cc3)ccc2O1	97*	-12	-4	13
C[C@@H]1CN([C@@H](C)CO)C(=O)c2cccc(NS(=O)(=O)c3cccs3)c2O[C@H]1CN(C)Cc1ccc(C(=O)O)cc1	15	3	-42	-16
C[C@@H]1CN([C@@H](C)CO)C(=O)c2cccc(NC(=O)Nc3ccccc3)c2O[C@@H]1CN(C)C(=O)Nc1cccc2ccccc12	106*	1	?	-6
C[C@@H]1CN([C@H](C)CO)C(=O)c2cccc(NC(=O)Nc3ccccc3)c2O[C@@H]1CN(C)C(=O)Nc1cccc2ccccc12	105*	0	-45	-4
C[C@H](CO)N1C[C@H](C)[C@@H](CN(C)Cc2ccncc2)Oc2c(NC(=O)CCCCCC(=O)Nc3ccccc3N)cccc2C1=O	15	1	nt	-18
CNC[C@H]1Oc2ccc(NS(=O)(=O)c3cn(C)cn3)cc2C(=O)N([C@H](C)CO)C[C@H]1C	12	1	-19	2
CCOC(=O)c1c(C)oc2ccc(OCc3cccc([N+](=O)[O-])c3)cc12	10	2	nt	-17
Cc1noc(C)c1S(=O)(=O)N(C)C[C@H]1OCCCC[C@@H](C)Oc2ccc(NC(=O)c3ccccc3)cc2C(=O)N([C@H](C)CO)C[C@@H]1C	20	-2	8	-1
CCc1nc2c(cnn2-c2ccccc2)c(=O)n1CCc1ccccc1	113*	-1	-13	13
SMILES	NOMO-1 viab	PD-1 reverse act	Hedgehog inh	MITF inhib
COc1ccc(S(=O)(=O)Nc2ccc3c(c2)C(=O)N([C@@H](C)CO)C[C@H](C)[C@H](CN(C)Cc2ccc(Oc4ccccc4)cc2)O3)cc1	123*	nt	40	47
Cc1ccc(CC(c2nc3ccccc3[nH]2)C(C)c2nc3ccccc3[nH]2)cc1 (stereo unspecified)	91*	nt	nt	63
C[C@@H]1CN([C@H](C)CO)C(=O)c2cccc(NC(=O)c3ccncc3)c2O[C@@H]1CN(C)Cc1ccc(C(=O)Nc2ccccc2N)cc1	128*	-1	nt	27
C[C@@H]1CN([C@H](C)CO)C(=O)Cc2cc(NC(=O)CCCCCC(=O)Nc3ccccc3N)ccc2O[C@@H]1CN(C)Cc1ccc(-c2ccccc2)cc1	141*	-3	nt	27
Cc1ccc(C(=O)COc2cccc(NC(=O)c3cccs3)c2)cc1C	23	nt	nt	7
COc1ccc(Cl)c(Cn2c(NC3CCCCC3)nc3c2c(=O)n(C)c(=O)n3C)c1	17	nt	nt	2
COc1cc2ccc(=O)oc2cc1OCC=C(C)C	nt	nt	15	nt
COc1ccc(OC)c(NC(=O)c2ccc(C)c(S(=O)(=O)Nc3ccc(C)cc3)c2)c1	103*	-5	nt	51
c1ccc(CSC23CC4CC(CC(C4)C2)C3)cc1	57	-3	nt	-2
CSc1nnc(C(C)(C)C)c(=O)n1/N=C/c1c(O)ccc2ccccc12	60	-1	nt	14
COC(=O)CSc1cc(C)nc(SC)n1	1	nt	nt	-6
C[C@@H]1CN([C@@H](C)CO)C(=O)c2cccc(NC(=O)Nc3ccccc3)c2O[C@H]1CN(C)Cc1ccc(-c2ccccc2)cc1	93*	-5	-13	26
COc1cc(=O)oc(C(C)C(C)O)c1CO (stereo unspecified)	-5	0	11	4
COc1ccc(NC(=O)Nc2cccc3c2O[C@@H](CN(C)S(=O)(=O)c2ccc(Cl)cc2)[C@@H](C)CN([C@H](C)CO)C3=O)cc1	1	nt	92*	-13
Cc1ccc(NC(=O)c2cccc(S(=O)(=O)Nc3cccc(C(=O)O)c3)c2)cc1	-12	nt	nt	9
Cc1ccc(S(=O)(=O)Nc2ccc3c(c2)C(=O)N([C@H](C)CO)C[C@H](C)[C@H](CN(C)S(=O)(=O)c2ccc(Cl)cc2)OCCCC[C@@H](C)O3)cc1	111*	-10	21	34
c1ccc(-c2nc(C34CC5CC(CC(C5)C3)C4)co2)cc1	99*	-1	-29	-23
O=[N+]([O-])c1ccc(S(=O)(=O)N2CCN(C(=S)NCc3ccco3)CC2)cc1	34	-2	nt	20

High-throughput results deposited in PubChem BioAssay by Broad Institute.
